POLI inh – qHTS for Inhibitors of Polymerase Iota. Potency, µM (series often up to 115 µM), for inactives: at the top dose activity, negative = inhibition, hits mostly inhibitors. AID 588590, 2011. actives 1% (n = 390,000). Pol iota fluorescent replication assay, 10 min
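Pol iota at 10 nM preincubated 15 min with compounds at room temperature; reaction started with fluorescent substrate, 50 nM final. Fluorescence read kinetically at 0 and 10 min; buffer-only wells as negative control.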
POLB inh – qHTS Assay for Inhibitors of DNA Polymerase Beta; AID 485314, 2010; Potency, µM (doses to about 114 µM), inactives show at the highest dose activity change, negative = inhibition, most hits filed as inhibitors; P06746; actives 1.3% (n = 340,000); Pol beta primer extension/strand displacement, fluorescence kinetic; further: on the % scale 0 is the no-effect control and ±100 the full control effect
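Pol beta (10 nM) was preincubated with compound for 15 min at room temperature. The reaction was then started with 50 nM substrate and read immediately and after a further 10 min at room temperature.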
POLH inh – qHTS for Inhibitors of Polymerase Eta; DNA polymerase eta (Homo sapiens), Q9Y253; recombinant Pol eta, fluorescent DNA replication assay; Potency, µM (doses to about 114 µM), for the others: at the highest dose activity change, negative = inhibition, actives largely listed as inhibitors; actives 1.2% (n = 390,000); AID 588591, 2011; further: on the % scale 0 is the no-effect control and ±100 the full control effect
Target sequence (Q9Y253 whole entry, looked up): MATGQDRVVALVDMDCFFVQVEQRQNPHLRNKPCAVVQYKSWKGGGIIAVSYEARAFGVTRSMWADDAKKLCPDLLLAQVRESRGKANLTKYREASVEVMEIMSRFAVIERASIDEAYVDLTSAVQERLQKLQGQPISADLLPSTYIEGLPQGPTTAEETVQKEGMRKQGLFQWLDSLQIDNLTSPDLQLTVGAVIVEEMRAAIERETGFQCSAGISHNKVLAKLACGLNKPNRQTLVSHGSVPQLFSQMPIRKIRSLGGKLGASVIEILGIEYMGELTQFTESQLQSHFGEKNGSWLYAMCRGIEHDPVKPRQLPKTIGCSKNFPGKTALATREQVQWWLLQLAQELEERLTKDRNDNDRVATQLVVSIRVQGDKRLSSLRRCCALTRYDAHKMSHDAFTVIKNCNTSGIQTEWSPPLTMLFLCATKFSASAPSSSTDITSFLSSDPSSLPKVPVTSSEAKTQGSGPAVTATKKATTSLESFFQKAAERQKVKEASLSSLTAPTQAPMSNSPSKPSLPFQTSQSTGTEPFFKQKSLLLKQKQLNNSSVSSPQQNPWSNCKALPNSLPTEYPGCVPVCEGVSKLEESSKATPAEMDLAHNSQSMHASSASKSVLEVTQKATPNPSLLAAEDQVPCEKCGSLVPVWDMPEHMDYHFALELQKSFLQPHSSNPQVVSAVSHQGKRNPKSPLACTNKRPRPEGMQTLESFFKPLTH
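Pol eta (10 nM) was preincubated with compounds for 15 min at room temperature, after which fluorescent replication substrate (50 nM final) was added to start the reaction. Fluorescence was read kinetically at 0 and 10 min.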
Pol kappa inh – qHTS for Inhibitors of Polymerase Kappa; DNA polymerase kappa (Homo sapiens), Q9UBT6; purified Pol kappa, fluorescent DNA synthesis assay, 10 min; Potency, µM (highest dose often 107 µM), inactives show at the highest dose activity, negative = inhibition, actives largely listed as inhibitors; actives 0.53% (n = 400,000); AID 588579, 2011; further: on the % scale 0 is the no-effect control and ±100 the full control effect
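Activity was followed as the change in fluorescence between reads at 0 and 10 min after starting the reaction with 50 nM substrate. Beforehand, 10 nM polymerase had been preincubated with compound for 15 min at room temperature.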
WRN helicase inh – qHTS for Inhibitors of WRN Helicase | Bifunctional 3'-5' exonuclease/ATP-dependent helicase WRN (Homo sapiens), Q14191 | WRN helicase unwinding, fluorescent forked duplex, kinetic | Potency, µM (top dose mostly 114 µM), for inactives: at the top dose activity change, negative = inhibition, usual class: inhibitors | actives 0.46% (n = 360,000); further: on the % scale 0 is the no-effect control and ±100 the full control effect; nearly all actives have a fitted effect of over 55% in size
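WRN at 20 nM final preincubated with compound 15 min at room temperature; reaction started with 100 nM fluorophore/quencher forked duplex oligonucleotide and 2 mM ATP final. Unwinding followed kinetically by red fluorescence (ex 525, em 598 nm).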
Numbers without * were called inactive; u = inconclusive; x = no result shown; ! = not confirmed by another sample; [ ] = dose if it differs, or a comment. Only some compounds are listed: those with a hit (about 2.3% of all), similar ones and a draw of the others. The call rests on the fitted dose curve; in most records, active means well fitted curve in the direction sought with a large enough effect; inconclusive means small, poorly fitted or top-dose-only effect, or another doubt; inactive means no such curve, though single readings can be large; an effect the other way counts as inactive or inconclusive. Potency means the concentration at half of the fitted maximal effect.

SMILES	POLI inh	POLB inh	POLH inh	Pol kappa inh	WRN helicase inh
Cc1csc(N2CCN(c3cc4nc(-c5ccncc5)[nH]c4cc3Cl)CC2)n1	u	35µM*	8%	-24%	-9%
CC(C)Sc1oc(-c2ccco2)nc1S(=O)(=O)c1ccc(F)cc1	u	28µM*	71µM*	u	u
Cc1ccc(S(=O)(=O)N2CCCCC2)cc1C(=O)Nc1ncn[nH]1	x	25µM*	x	x	x
Oc1ccccc1C1C=C(c2ccc3c(c2)OCO3)NC(c2cccc(F)c2)N1 (stereo unspecified)	u	x	x	11%	x
Nc1ccn([C@@H]2O[C@H](CO)[C@H](O)C2(F)F)c(=O)n1	x	x	x	-2%[19.4 µM]	x
Cc1ccc(C(=O)Nc2cc(-c3nc4ncccc4o3)ccc2C)c(C)c1	12%	4%	79µM*	1%	x
O=C1c2ccc(Oc3cccc([N+](=O)[O-])c3)cc2C(=O)N1c1ccccn1	-26%	-1%	1%	-2%	4%
CC(C)CC[n+]1ccn(-c2nc3ccccc3nc2[N-]S(=O)(=O)c2ccccc2)c1	22%	79µM*	-12%	-11%	0%
O=C(Nc1ccc2oc(-c3ccc(Br)cc3)nc2c1)c1cc2ccccc2o1	29%	u	-29%	-1%	x
O=S(=O)(Nc1ccc(O)c2ccccc12)c1cccs1	u	-9%	3%	-10%	50µM*
O=C(NCc1ccccc1)C(c1cccs1)N(C(=O)c1csnn1)C1CC1 (stereo unspecified)	7%	7%	-9%	-8%	-7%
CC1=C(c2ccc(C)cc2)S(=O)(=O)NC1=NCCCN1CCN(c2ccccc2F)CC1	21%	-3%	5%	-1%	x
Cc1cc(NS(=O)(=O)c2ccc(NC(=O)c3cnc4sccn4c3=O)cc2)nc(C)n1	u	u	8.9µM*	u	-12%[57.1 µM]
O=C(O)CCC(=O)Nc1sc2c(c1C(=O)Nc1ccccc1)CCCCC2	30%	u	89µM*!	-27%	-34%
COCCNC(=O)c1cc(-c2cccnc2)nc2ccc(Br)cc12	18%	-1%	6%	-5%	-2%
COc1c(C)cccc1C(=O)Nc1ccc(Cl)c(-c2nc3cc(C)ccc3o2)c1	-14%	5%	-14%	5%	x
COc1ccc(S(=O)(=O)Nc2ccc(F)cc2)cc1N(C)S(=O)(=O)c1ccc(Cl)cc1	89µM*	-1%	-14%	-15%	-27%
COc1ccc(NC(=O)c2cc3c(COC(C)=O)cnc(C)c3oc2=Nc2cccc(C(=O)O)c2)c(OC)c1	-23%	-26%	3.2µM*	-6%	-7%
O=S(=O)(Nc1ccc(-c2ccc(N3CCCCC3)nn2)cc1)c1ccc(OC(F)(F)F)cc1	-20%	-7%	4%	-11%[60.1 µM]	x
CCOC(=O)C(CC)N1CCN(Cc2ccc(F)cc2)C(=O)C1=O (stereo unspecified)	30%	-15%	-21%	-3%[60.1 µM]	x
O=C(c1ccc(COc2c(F)c(F)c(F)c(F)c2F)o1)N1CCN(Cc2ccc3c(c2)OCO3)CC1	u	45µM*	u	u	-23%
CCOC(=O)CS(=O)(=O)c1nc(-c2ccc(F)cc2)cc(C(F)(F)F)n1	-6%	-22%	-4%	-15%	50µM*
CSCC[C@H](NC(=O)[C@H](Cc1ccccc1)NC(=O)[C@H](Cc1cnc[nH]1)NC(=O)CNC(=O)[C@@H](NC(=O)[C@H](C)NC(=O)[C@H](Cc1c[nH]c2ccccc12)NC(=O)[C@H](CC(C)C)NC(=O)[C@H](CC(N)=O)NC(=O)CN)[C@@H](C)O)C(N)=O	x	x	x	16%[60.1 µM]	x
O=C(COc1ccc2ccccc2c1)NNC(=O)C(=O)Nc1ccccc1	u	40µM*	-10%	-17%	-18%
O=C(Nc1ccc(C2=NCCN2)cc1)c1ccc(C(=O)Nc2ccc(C3=NCCN3)cc2)c([N+](=O)[O-])c1	10µM*	2.2µM*	u	45µM*	u
SMILES	POLI inh	POLB inh	POLH inh	Pol kappa inh	WRN helicase inh
CCc1nnc(NS(=O)(=O)c2ccc(N/C=C\C(=O)c3cccc(OC)c3)cc2)s1	51%	-2%	-17%	-7%	-30%
Cc1ccc(C)c2c1NC(C(=O)O)C1CC=CC21 (stereo unspecified)	11µM*	x	x	3.2µM*	x
COc1cccc(Cn2cccc(NC(=O)Nc3ccccc3C)c2=O)c1	13µM*	-28%	-5%	4%	0%[11.6 µM]
Cc1ccc(-c2ccc(CN3C(C)C(=O)N(Cc4cn(Cc5ccco5)nn4)CCS3(=O)=O)cc2)cc1 (stereo unspecified)	x	x	-14%	x	-9%
Cc1ccc(S(=O)(=O)NNC(=O)c2ccc(C(=O)N(c3ccccc3)c3ccccc3)cc2)cc1	-4%	x	x	-9%	x
N/C(=C\C(=O)c1cc(Cl)ccc1O)C(Cl)(Cl)Cl	u	13%	50µM*	0%	0%
O=C(NN=Cc1ccc(O)cc1)C(=O)NN=Cc1ccc(O)cc1	21%	x	-27%	4%	3%
Cc1cc(=O)n2nc(-c3ccccc3)sc2n1	16%	u	8%	-2%	-6%
C#CCOCCOCCOCCNc1nc(N2CCN(C(=O)CCCCCCCCCCNC(=O)[C@H](CCCCN)n3cc(C[C@@H](C)CC)nn3)CC2)nc(N2CCN(C(=O)CCCCCCCCCCNC(=O)[C@@H]([C@H](C)O)n3cc(C)nn3)CC2)n1	24%	x	79µM*	3%	50µM*
CCOCCc1nnc(NC(=O)CCc2ccccc2)s1	2%	55%	-3%	-15%	1%
O=C(c1cccs1)N1CCN(Cc2cccnc2)CC1	0%	26%	22µM*	-12%	4%
CCCN1CNc2c(c(=O)[nH]c(=S)n2CCc2cccc(OC)c2OC)C1	-2%	x	x	1%	x
O=C(CSc1nccn1-c1ccc(F)cc1)Nc1ccc(OC(F)(F)F)cc1	1%	-25%	-21%	-5%[60.1 µM]	x
Cn1nc([N+](=O)[O-])c(C(C#N)c2ccccn2)c(Cl)c1=O (stereo unspecified)	u	-3%	-3%	-18%	-19%
O=C(NCc1ccco1)c1ccc(S(=O)(=O)N2CCCCCC2)cc1	-10%	x	-9%	-17%	4%
O=C(CCNS(=O)(=O)c1ccccc1)OCC(=O)c1ccc(F)cc1	30%	x	-10%	5%	-12%
O=C(c1cc(-c2ccccc2Cl)nc2ccccc12)N1CCC1	-11%	x	-13%	-5%	-11%
COc1ccc2cc(C#N)c(=O)oc2c1	x	x	x	14%[60.1 µM]	x
COC(=O)c1ccc2c(c1)C(C)(C)C(/C=C/c1ccc(O)cc1)=[N+]2C	25µM*	u	17%	28µM*	50µM*
C=CCNC(=O)c1ccccc1NC(=O)Nc1ccccc1	89µM*	-3%	-10%	-8%	-6%
COc1ccc(N2Cc3ccccc3C2=O)cc1	10%	-1%	-23%	-5%	-15%
COc1cc(/C=C2\CC/C(=C\c3cc(OC)c(OC)c(OC)c3)C2=O)cc(OC)c1OC	37%	-2%	-24%	2%	-12%
Cc1ccc(C(=O)/C=C\C(=O)c2ccc(C)cc2)cc1	9%	4%	-5%	-2%	u
